Screening data from PubChem BioAssay.
The list is not random: actives were taken first. Their share in the collection is about 7.3%.
HCMV inh = blocks human cytomegalovirus replication; HFF cells, HCMV-luciferase reporter, 72 h; stronger effect = lower value; activity change, negative = inhibition, % at 57.5 µM; 410,000 tested, 4.5% active; in the data active = activity change below about -60%; inconclusive = no clear call, values can overlap the other calls; inactive = above about -39%
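Two compound doses tested in HFFs infected with HCMV-luciferase, MOI 1 PFU/cell, 72 h at 37C. Lysate luminescence read with OneGlo; data normalized against buffer-only and 10uM Salinomycin inhibitor controls.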
FMDV antiviral = antivirals against foot and mouth disease virus. FMDV antiviral cell-based qHTS. Potency, µM (doses to about 57.9 µM), without a hit: top-dose activity change, negative = inhibition, most hits filed as inhibitors. 410,000 tested, 1.2% active; calls by dose curve; tested in HEK293T cells; note: read-out not given here; potency is the fitted concentration of half-maximal effect; nearly all actives have a fitted effect of over 45% in size
VACV Venus inh = vaccinia inhibition (Venus reporter); Vaccinia virus Venus reporter expression, fluorescence; Potency, µM (top dose mostly 36.5 µM), inactives show at the top dose activity change, negative = inhibition, usual class: inhibitors; 330,000 tested, 0.46% active; AID 720580; calls by dose curve; tested in A549 cells; note: potency is the fitted concentration of half-maximal effect; nearly all actives have a fitted effect of over 30% in size
HCV inh = blocks hepatitis C virus | Huh7.5.1 HCVcc-Cre infection, luciferase reporter, 44 h | AID 651820 | Potency, µM (highest dose often 41.8 µM), for the others: at the highest dose activity change, negative = inhibition, hits mostly inhibitors | 340,000 tested, 3.4% active; active = well fitted inhibition curve with a large enough effect; inconclusive = small, poorly fitted or top-dose-only effect, or another doubt; inactive = no such curve, though single readings can be large or run the other way; note: potency is the fitted concentration of half-maximal effect
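Cells (1,000/well) were plated 4 h before compound, then infected with HCVcc-Cre virus (~0.5 moi). After 44 h further culture, infection was read as luciferase luminescence following a 15 min substrate incubation at room temperature.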
VACV mCherry inh = inhibitors of vaccinia virus infection (mCherry reporter signal); Vaccinia virus mCherry reporter infection, fluorescence; Potency, µM (doses to about 36.5 µM), for the others: top-dose activity change, negative = inhibition, most hits filed as inhibitors; 310,000 tested, 0.63% active; AID 720579; calls by dose curve; tested in A549 cells; note: potency is the fitted concentration of half-maximal effect; nearly all actives have a fitted effect of over 35% in size
The depositor's hits bear a star; [ ] = remark or other dose. % is set by controls: 0 for no effect and ±100 for the full control effect.

C=CCN(CC=C)C[C@@H]1CSCCS(=O)(=O)N1 was read as HCMV inh 10.
Cc1ccc(C)c(OCCCC(=O)Nc2nccs2)c1 was read as HCMV inh 10, FMDV antiviral -16%, VACV Venus inh -16%, HCV inh 13µM* and VACV mCherry inh inactive.
For CCCC(=O)Nc1ccc(C=C(C(C)=O)C(C)=O)cc1 the results were HCMV inh 44, FMDV antiviral 22µM*, VACV Venus inh -20%, HCV inh 17% and VACV mCherry inh -21%.
Screening O=c1cc(-c2ccccc2Cl)oc2c(NS(=O)(=O)c3cc(Cl)cc(Cl)c3O)ccc(O)c12 returned FMDV antiviral inconclusive, VACV Venus inh 13µM*, HCV inh inconclusive and VACV mCherry inh inconclusive.
For O=C(Nc1ccc(Br)cn1)c1ccc(Br)s1 the results were HCMV inh -99*, FMDV antiviral 1%, VACV Venus inh -23%, HCV inh inconclusive and VACV mCherry inh -23%.
Screening CC(C)NC(=O)CCC(=O)N1Cc2ccccc2Oc2ncccc21 returned HCMV inh 0, FMDV antiviral -3%, VACV Venus inh -4% and VACV mCherry inh -13%.
`N#Cc1nc(-c2ccc(COc3ccccc3)o2)oc1NCc1ccccc1` gave HCMV inh inconclusive, FMDV antiviral -21%, VACV Venus inh -17% and VACV mCherry inh -19%.
For CC(C)c1c(C(=O)N(C)CC2CCCN(C)C2)cnn1-c1nccc(-c2cccs2)n1 (stereo unspecified) the results were FMDV antiviral 9%, VACV Venus inh -16% and VACV mCherry inh -20%.
`CCc1cc(C(C)=O)c(O)cc1OCCCCCC(C)(C)c1nn[nH]n1` gave FMDV antiviral 13%.
For CCOC(=O)CN1C(=O)N[C@@H](CCc2ccccc2)C(C(C)=O)=C1C the results were HCMV inh 16, FMDV antiviral -25%, VACV Venus inh -4%, HCV inh -1% and VACV mCherry inh inactive.
`COc1cc2nc(N3CCOCC3)nc(NC3CCN(Cc4ccccc4)CC3)c2cc1OC` gave VACV Venus inh -20% and VACV mCherry inh -1%.
CC(C)NC(=O)c1cc(C2CCCCN2S(=O)(=O)c2cccc3cccnc23)on1 (stereo unspecified) was read as HCMV inh -26, FMDV antiviral 3%, VACV Venus inh -9% and VACV mCherry inh 31%.
Screening O=[N+]([O-])c1ccc2c(c1)C(=Nc1ccccc1)c1ccccc1-2 returned HCMV inh -92*, FMDV antiviral -6%, VACV Venus inh -11%, HCV inh -21% and VACV mCherry inh -21%.
For CCCS(=O)(=O)NCCc1csc2nc(-c3ccc(OC)cc3)nn12 the results were HCMV inh 41, FMDV antiviral 2%, VACV Venus inh -5% and VACV mCherry inh -12%.
`O=C(O)COCCN1CCN(C(c2ccccc2)c2ccc(Cl)cc2)CC1` (stereo unspecified) gave HCMV inh 26, FMDV antiviral 8%, VACV Venus inh -6%, HCV inh 0% and VACV mCherry inh -9%.
Screening CC(C(=O)Nc1nc(-c2ccc(F)cc2)cs1)N1C(=O)C2CC=CCC2C1=O (stereo unspecified) returned HCMV inh -5, FMDV antiviral 28µM*, VACV Venus inh -16%, HCV inh -8% and VACV mCherry inh inactive.
For CCOC(=O)c1cccc(Nc2ccc3cc(S(=O)(=O)N4CCCCC4)ccc3n2)c1 the results were HCMV inh -23, FMDV antiviral 0%, VACV Venus inh 3% and VACV mCherry inh -10%.
Cc1ccc(Nc2ccc(S(=O)(=O)N3CCOCC3)cc2[N+](=O)[O-])cc1C was read as HCMV inh -2, FMDV antiviral inconclusive, VACV Venus inh -22%, HCV inh 18µM* and VACV mCherry inh -23%.
`Cc1c(CCOC(=O)c2ccc(Cl)cc2Cl)sc[n+]1CC(=O)c1ccccc1` gave HCMV inh 12, FMDV antiviral -21%, VACV Venus inh inconclusive, HCV inh 13µM* and VACV mCherry inh -15%.
O=C(CN1C(=O)/C(=C/c2ccccc2Cl)SC1=S)NC1C=CS(=O)(=O)C1 (stereo unspecified) was read as HCMV inh -64*, FMDV antiviral -12%, VACV Venus inh -4%, HCV inh 0% and VACV mCherry inh -9%.
For O=c1c(S(=O)(=O)c2ccccc2)cn(Cc2ccc(F)cc2)c2cc(N3CCCCC3)c(F)cc12 the results were HCMV inh -3, FMDV antiviral -4%, VACV Venus inh -6% and VACV mCherry inh -7%.
Cc1cc(C)cc(NC(=O)C(=O)NCC(c2cccnc2)N2CCc3ccccc3C2)c1 (stereo unspecified) was read as HCMV inh -6, FMDV antiviral inconclusive, VACV Venus inh -19% and VACV mCherry inh -17%.
Cc1ccc(Cl)cc1N1CCN(c2ncnc3c2nc2n3CCCC2)CC1 was read as HCMV inh -17, FMDV antiviral 28µM*, VACV Venus inh inconclusive and VACV mCherry inh -30%.
Screening CC(=NNC(=S)N1CC2CCC(CC2)C1)c1cnccn1 returned HCMV inh -96*, FMDV antiviral -17%, VACV Venus inh inconclusive, HCV inh inconclusive and VACV mCherry inh 16µM*.
Screening CCCOc1ccc(NC(=O)CC2C(=O)Nc3ccccc3N2CC(=O)N2CCCC2)cc1 (stereo unspecified) returned HCMV inh -60*, FMDV antiviral -11% and HCV inh -12%.
`Cc1sc2ncnc(Sc3ccccc3C(=O)O)c2c1C` gave HCMV inh -11, FMDV antiviral 3%, VACV Venus inh -13%, HCV inh -27% and VACV mCherry inh -2%.
Screening C/C(=N\NC(=O)c1cccc2ccccc12)c1cccs1 returned HCMV inh 53, FMDV antiviral 33% and HCV inh 1%.
For N#CCCn1cc(/C=N/NC(N)=S)c(-c2ccc(-c3ccccc3)cc2)n1 the results were HCMV inh -40, FMDV antiviral -29% and HCV inh 11µM*.
`CN(C)CCC=C1c2ccccc2COc2ccccc21` gave FMDV antiviral -10%[39.8 µM].
`CCCCCCCCCCn1ccc(=N)cc1` gave HCMV inh -100*, FMDV antiviral 16µM*, VACV Venus inh inconclusive, HCV inh 22µM* and VACV mCherry inh inconclusive.
For CCOc1cc2c(cc1/C=C/c1noc(C)c1[N+](=O)[O-])OC(C)C2 (stereo unspecified) the results were HCMV inh -61*, FMDV antiviral -10%, VACV Venus inh 1%, HCV inh inconclusive and VACV mCherry inh -9%.
